Shown is part of a subset that was picked to be rich in hits.
VHR inh color – inhibitors of human VHR1 phosphatase (DUSP3); AID 1992; P51452; recombinant VHR phosphatase, colorimetric substrate read-out; inhibition, % at 20 µM; 0.7% of 50,000 active; in the data active = inhibition above about 60%
Target sequence (P51452 whole entry, looked up): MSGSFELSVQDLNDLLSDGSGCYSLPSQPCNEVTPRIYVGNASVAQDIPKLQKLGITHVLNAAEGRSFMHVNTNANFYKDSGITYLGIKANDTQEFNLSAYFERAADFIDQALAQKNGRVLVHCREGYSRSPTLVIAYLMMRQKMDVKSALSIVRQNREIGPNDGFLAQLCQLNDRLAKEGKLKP
Numbers stand for hits.

Screening COC(=O)c1c(NC(=O)c2cccc(F)c2)sc2c1CCC(C)C2 (stereo not drawn) returned VHR inh color inactive.
C=CCOc1ccc(/C=C2/C(=O)NC(=O)N(c3ccc(C)cc3)C2=O)cc1OCC was read as VHR inh color inactive.
CC1=NN(c2ccccc2)C(=O)/C1=C\c1ccc(N2CCOCC2)c([N+](=O)[O-])c1 was read as VHR inh color inactive.
Screening CC(C)C1S/C(=N/N=C/c2ccc(O)cc2)NC1=O (stereo not drawn) returned VHR inh color 93.
CN(C)c1cccc(C(=O)NC(c2ccccc2)c2ccccc2)c1 was read as VHR inh color inactive.
`CCOc1ccc(Nc2nc(-c3sc(NC(=O)c4ccccc4)nc3C)cs2)cc1` gave VHR inh color inactive.
For CCCOc1cccc(C(=O)Nc2cccc(C(=O)Nc3ccccc3C(=O)O)c2)c1 the results were VHR inh color inactive.
O=C(O)C1C2CCCC1C2c1ccccc1 (stereo not drawn) was read as VHR inh color 100.8.
O=C(CCCOc1ccccc1)Nc1ccc(Cl)c(Cl)c1 was read as VHR inh color inactive.
Screening Cc1cc(NS(=O)(=O)c2ccc(Nc3nc(-c4ccccn4)cs3)cc2)no1 returned VHR inh color inactive.
Screening Cc1ccc(N2C(=O)/C(=C\c3ccc(-c4ccc(Cl)c(C(=O)O)c4)o3)C(=O)NC2=S)cc1 returned VHR inh color inactive.
Clc1cc2c(cc1CSc1nc3ncccc3[nH]1)OCO2 was read as VHR inh color inactive.
For C=CCc1cc(/C=C2\C(=O)NC(=S)N(c3cccc(Br)c3)C2=O)cc(OC)c1O the results were VHR inh color 77.
Screening COc1ccc(C2=CC(c3cccs3)C=C(c3ccc(OC)cc3)O2)cc1 returned VHR inh color 60.
`O=C(COc1ccc(Cl)cc1)N1CCN(C(=O)COc2ccc3ccccc3c2)CC1` gave VHR inh color inactive.
Screening O=C(COc1ccc2ccccc2c1)N1CCN(S(=O)(=O)c2ccc(Cl)cc2)CC1 returned VHR inh color inactive.
Screening Cc1cc(Br)ccc1N1C(=O)/C(=C/c2cc(C)n(C)c2C)C(=O)NC1=S returned VHR inh color inactive.
`Cc1ccc(-n2c(C)cc(/C=N/NC(=O)c3ccncc3)c2C)cc1C` gave VHR inh color inactive.
COCCNC(=O)C(=O)NCCc1ccc(OC)cc1 was read as VHR inh color inactive.
Screening COc1cc(C(=O)N2c3ccccc3-c3c(ssc3=S)C2(C)C)cc(OC)c1OC returned VHR inh color inactive.
O=C(Nc1ccc(-c2nc3ccccc3o2)c(O)c1)c1cccc(OCc2ccccc2)c1 was read as VHR inh color inactive.
For CN1C(=O)NC(=O)/C(=C\c2cc(Cl)c(O)c(Cl)c2)C1=O the results were VHR inh color inactive.
For CCOC(=O)c1sc(NC(=O)CCC2CCCC2)c(C(N)=O)c1C the results were VHR inh color inactive.
`Cn1c(O)c(/C=C2/C=CC=N2)c(=O)n(-c2ccccc2)c1=S` gave VHR inh color 69.
CNc1nc(Nc2cccc([N+](=O)[O-])c2)nc(OCC(F)(F)F)n1 was read as VHR inh color inactive.
Screening C=CCOc1ccc(Cl)cc1/C=C1/C(=N)N2N=C(CCC)SC2=NC1=O returned VHR inh color 107.9.
`Clc1cc2c(cc1CSc1nnnn1-c1ccccc1)OCO2` gave VHR inh color 111.5.
COc1cc(/C=C2\C(=O)NC(=S)N(c3cccc(Br)c3)C2=O)cc(Cl)c1O was read as VHR inh color inactive.
For Cc1ccc(/C=N/N=C2\NC(=O)C(C)S2)cc1 (stereo not drawn) the results were VHR inh color inactive.
Screening Cc1cc(Cl)ccc1NC(=O)C(=O)NCc1cccnc1 returned VHR inh color inactive.
`CCOC(=O)c1c(N)sc(C)c1-c1ccc(OCC)cc1` gave VHR inh color inactive.
For NC(=O)c1c(NC(=O)c2cc(Cl)ccc2[N+](=O)[O-])sc2c1CCCC2 the results were VHR inh color inactive.
CCOC(=O)c1c(NC(=O)Oc2ccccc2)sc2c1CCC(C)C2 (stereo not drawn) was read as VHR inh color inactive.
O=C1NC(=S)N(c2ccccc2)C(=O)/C1=C/c1ccc(O)c(Cl)c1 was read as VHR inh color inactive.
Screening O=c1c2c(nc3cc(-c4ccccc4Cl)[nH]n13)CCC2 returned VHR inh color inactive.
Screening COc1ccc(-c2nc3ccccc3c(=O)n2-c2ccccn2)cc1 returned VHR inh color inactive.
CCCC1=NN2C(=N)/C(=C/c3ccccc3C)C(=O)N=C2S1 was read as VHR inh color inactive.
For N#C/C(=C\c1ccc(-c2ccc(Br)cc2)o1)C(N)=O the results were VHR inh color inactive.
Screening CC(=O)Nc1cc(-c2ccc(Cl)cc2)nn1-c1ccccc1 returned VHR inh color inactive.
For COc1ccc(C(=O)Nc2ccc(N3CCCCC3)c(Cl)c2)cc1OC the results were VHR inh color inactive.
O=C(CN(Cc1ccccc1)S(=O)(=O)c1ccccc1)Nc1cccc(Cl)c1 was read as VHR inh color inactive.
For COc1cccc(-c2cc(C(=O)Nc3ncccn3)c3ccccc3n2)c1 the results were VHR inh color inactive.
Screening COc1ccc(S(=O)(=O)/N=C2C=C/C(=N\S(=O)(=O)c3ccc(OC)cc3)C=C/2Cl)cc1 returned VHR inh color inactive.
CC(=O)c1cccc(NC(=O)c2cccc(OCc3ccccc3)c2)c1 was read as VHR inh color 111.5.
Screening O=C(O)c1ccc(/C=N/Nc2ccc([N+](=O)[O-])cc2)cc1 returned VHR inh color inactive.
Screening CS(=O)(=O)N(CC(=O)NCc1cccnc1)c1ccc(Oc2ccccc2)cc1 returned VHR inh color inactive.
For Cc1nc(N)sc1-c1csc(Nc2ccccn2)n1 the results were VHR inh color inactive.
For Fc1ccccc1-n1nnnc1SCc1cc2c(cc1Cl)OCO2 the results were VHR inh color 113.6.
O=C(Nc1ccc2nn(-c3ccc(F)cc3)nc2c1)c1ccc([N+](=O)[O-])cc1 was read as VHR inh color inactive.
Screening NC(=O)c1ccccc1NC(=O)c1cccc(F)c1 returned VHR inh color inactive.
`CN1C(=O)NC(=O)/C(=C/c2ccc(-c3ccc(C(=O)O)cc3)o2)C1=O` gave VHR inh color inactive.
CC12CCC3C(CC=C4CC(O)CCC43C)C1C/C(=C\c1ccc(OC(F)F)cc1)C2=O (stereo not drawn) was read as VHR inh color inactive.
Screening O=C1NC(=O)N(c2ccc(Br)cc2)C(=O)/C1=C/c1cccc([N+](=O)[O-])c1 returned VHR inh color inactive.
COc1cc(/C=C2\C(=O)NN(c3ccccc3)C2=O)cc(OC)c1 was read as VHR inh color inactive.
`O=C(NC(=S)Nc1ccc(Cl)c(-c2nc3ccccc3o2)c1)c1ccccc1Cl` gave VHR inh color inactive.
COc1cccc(N2C(=O)CC(N3CCCCC3)C2=O)c1 (stereo not drawn) was read as VHR inh color 101.2.
`Cc1ccc(/C=C2\C(=O)NC(=O)N(c3cccc(Br)c3)C2=O)cc1` gave VHR inh color inactive.
For CC(=O)CCc1oc2c(Br)cc(Br)cc2c1-c1ccc(C)o1 the results were VHR inh color inactive.
Screening CCOc1ccc2ccccc2c1/C=C1/C(=O)NC(=O)N(C)C1=O returned VHR inh color inactive.
For O=C(NCc1ccco1)C(=O)Nc1cccc(C(F)(F)F)c1 the results were VHR inh color inactive.
